The values below come from the supplement of paper PMC7366291.

Settings in all cases: 25 µM; exposure: 24-48 hpf
Assay [1] has as its system Danio rerio Tg(wt1b:EGFP) embryo, pronephros. The experiment in a line: glomerular separation, fold change vs DMSO control; higher = glomeruli further apart (abnormal). In a few lines: (§1)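 Every feature is expressed as a fold change relative to the averaged DMSO-treated embryos of the same day. The exposure ran from 24 to 48 hpf at 28.5°C, with dechorionated Tg(wt1b:EGFP) zebrafish embryos in HEPES-buffered E3 containing 0.003% PTU, 0.5% DMSO and 25 μM compound. Dorsal pronephros images taken in agarose-filled 96-well plates were reduced to maximum projections, on which 16 reference points were set by hand in Fiji for a macro to compute distances and angles. Values more than 2 SD from the feature mean were not used.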

The test system is the same in assay [2]. The experiment in a line: glomerular width (mean of left and right), fold change vs DMSO control; higher = wider glomerulus. Summed up: as §1
For assay [3] the test system is unchanged. The experiment in a line: fraction of imaged embryos annotated as normal kidney; higher = less nephrotoxic; extreme values may be limits of the assay. In a few lines:
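From 24 to 48 hpf at 28.5°C, dechorionated Tg(wt1b:EGFP) zebrafish embryos in 12-well plates were kept in 5 mM HEPES-buffered E3 with 0.003% PTU, 0.5% DMSO and 25 μM compound. Pronephroi were imaged by widefield fluorescence at 470 nm and judged by eye from maximum projections. Reported is the proportion of embryos per treatment in the normal-kidney category.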

The test system is the same in assay [4]. The experiment in a line: pronephric angle neck segment to proximal convoluted tubule (mean of left and right), fold change vs DMSO control; higher = larger pronephric angle. In a few lines:
as §1

Where a name gives a salt, the structure may show the parent alone. ± gives the standard deviation or the standard deviation of the averaged measurements.

Turning to `CC(=O)Nc1ccc(O)cc1` [Acetaminophen], the glomerular separation in assay [1] is 0.86 ± 0.31. This compound gave a glomerular width in assay [2] of 0.987 ± 0.037. Further, the “fraction of imaged embryos annotated as normal kidney” value (“fraction of imaged embryos annotated” below) in assay [3] came to 1. The “pronephric angle neck segment” value in assay [4] was found to be 0.9829 ± 0.0034.
Take `COC(=O)[C@H](c1ccccc1Cl)N1CCc2sccc2C1` [Clopidogrel]: in assay [1], the glomerular separation worked out at 1.06 ± 0.52. The glomerular width in assay [2] is 0.893 ± 0.055. Besides, the “fraction of imaged embryos annotated” value in assay [3] was found to be 0.833. The “pronephric angle neck segment” value in assay [4] is 1.05 ± 0.054.
For the compound `O=C(O)CCC(=O)Nc1ccc(S(=O)(=O)Nc2nccs2)cc1` [Succinylsulfathiazole], in assay [1], the glomerular separation was 0.974 ± 0.39. The compound also registered a glomerular width in assay [2] of 1.03 ± 0.012. Besides, the “fraction of imaged embryos annotated” value in assay [3] was found to be 0.667. The “pronephric angle neck segment” value in assay [4] was 0.997 ± 0.029.
As to `CCOc1ccc2c(c1)C(C)=CC(C)(C)N2` [Ethoxyquin], in assay [1], the glomerular separation is 0.864 ± 0.31. This compound also displayed a glomerular width in assay [2] of 1.04 ± 0.039. Also, the “fraction of imaged embryos annotated” value in assay [3] stood at 0.75. For the same compound, in assay [4], the “pronephric angle neck segment” value was 0.975 ± 0.044.
The matching figures for `N#Cc1ccc(C(c2ccc(C#N)cc2)n2cncn2)cc1` [Letrozole]: 1.1 ± 0.4, 1.023 ± 0.0059, 0.917 and 0.938 ± 0.014.
`C[C@]12C=CC(=O)C=C1CC[C@H]1[C@@H]3C[C@@H](O)[C@](O)(C(=O)CO)[C@@]3(C)C[C@H](O)[C@@]12F` [Triamcinolone] registered a glomerular separation in assay [1] of 1.19 ± 0.58. In addition, the glomerular width in assay [2] turned out to be 1.23 ± 0.034. In addition, the “fraction of imaged embryos annotated” value in assay [3] came to 0.75. In addition, the “pronephric angle neck segment” value in assay [4] came to 1.119 ± 0.0058.
In turn, `CN1CCCN=C1/C=C/c1cccc(O)c1` [Oxantel pamoate] gave a glomerular separation in assay [1] of 0.88 ± 0.16. This compound gave a glomerular width in assay [2] of 1.012 ± 0.0033. For the same compound, the “fraction of imaged embryos annotated” value in assay [3] came to 0.917. For the same compound, the “pronephric angle neck segment” value in assay [4] was 1.03 ± 0.034.
Turning to `N=C(N)NCC1COC2(CCCCC2)O1` (stereo not drawn) [Guanadrel sulfate], the glomerular separation in assay [1] was 0.935 ± 0.45. Besides, the glomerular width in assay [2] was 1.02 ± 0.071. The “fraction of imaged embryos annotated” value in assay [3] was found to be 0.75. The “pronephric angle neck segment” value in assay [4] was determined as 0.992 ± 0.012.
In assay [1], `CC(C)NCC(O)c1ccc(NS(C)(=O)=O)cc1` (stereo not drawn) [Sotalol hydrochloride] returned a glomerular separation of 0.82 ± 0.23. Besides, the glomerular width in assay [2] was 1.03 ± 0.062. Also, the “fraction of imaged embryos annotated” value in assay [3] came to 0.8. In addition, the “pronephric angle neck segment” value in assay [4] was found to be 1.01 ± 0.043.
`O=C1OCCN1/N=C/c1ccc([N+](=O)[O-])o1` [Furazolidone]: the glomerular separation in assay [1] came to 0.83 ± 0.29. The compound also came in with a glomerular width in assay [2] of 0.9957 ± 0.006. Moreover, the “fraction of imaged embryos annotated” value in assay [3] was found to be 1. For the same compound, in assay [4], the “pronephric angle neck segment” value stood at 0.935 ± 0.054.
On to `Clc1ccc(COC(Cn2ccnc2)c2ccc(Cl)cc2Cl)c(Cl)c1` (stereo not drawn) [Miconazole], for which the glomerular separation in assay [1] turned out to be 3.42 ± 1.6. In assay [2], this compound gave a glomerular width of 0.865 ± 0.069. The “fraction of imaged embryos annotated” value in assay [3] is 0.0909. Also, the “pronephric angle neck segment” value in assay [4] was 1.481 ± 0.012.
In turn, `COc1cc2ncnc(Nc3ccc(F)c(Cl)c3)c2cc1OCCCN1CCOCC1` [Gefitinib] yielded a glomerular separation in assay [1] of 1.29 ± 0.64. The compound also displayed a glomerular width in assay [2] of 0.981 ± 0.034. The “fraction of imaged embryos annotated” value in assay [3] is 1. In addition, in assay [4], the “pronephric angle neck segment” value is 1.02 ± 0.024.
In the case of `CN(C)CCn1nnnc1SCC1=C(C(=O)O)N2C(=O)[C@@H](NC(=O)Cc3csc(N)n3)[C@H]2SC1` [Cefotiam hydrochloride], the glomerular separation in assay [1] is 1.46 ± 0.87. This compound also came in with a glomerular width in assay [2] of 0.929 ± 0.014. The “fraction of imaged embryos annotated” value in assay [3] turned out to be 0.917. For the same compound, the “pronephric angle neck segment” value in assay [4] worked out at 1.08 ± 0.14.
On to `CN(C)CCc1c[nH]c2ccc(Cn3cncn3)cc12` [Rizatriptan benzoate], for which, in assay [1], the glomerular separation amounted to 0.941 ± 0.29. Further, the glomerular width in assay [2] amounted to 1.01 ± 0.025. The “fraction of imaged embryos annotated” value in assay [3] is 0.5. Further, the “pronephric angle neck segment” value in assay [4] stood at 1.02 ± 0.07.
For the compound `CC(C)(Oc1ccc(CCNC(=O)c2ccc(Cl)cc2)cc1)C(=O)O` [Bezafibrate], the glomerular separation in assay [1] was determined as 0.842 ± 0.27. This compound showed a glomerular width in assay [2] of 0.988 ± 0.072. In assay [3], the “fraction of imaged embryos annotated” value was found to be 0.917. Besides, in assay [4], the “pronephric angle neck segment” value is 0.966 ± 0.0086.
On to `Oc1c(I)cc(Cl)c2cccnc12` [Clioquinol], for which the glomerular separation in assay [1] was found to be 4.35 ± 1.5. This compound had a glomerular width in assay [2] of 0.626 ± 0.024. Besides, the “fraction of imaged embryos annotated” value in assay [3] amounted to 0. The “pronephric angle neck segment” value in assay [4] came to 1.59 ± 0.077.
In the case of `COc1ccc2c(c1)c(CC(=O)OCC(=O)O)c(C)n2C(=O)c1ccc(Cl)cc1` [Acemetacin], in assay [1], the glomerular separation was determined as 1.28 ± 0.69. Also, in assay [2], the glomerular width amounted to 1.04 ± 0.027. The “fraction of imaged embryos annotated” value in assay [3] was determined as 0.917. For the same compound, in assay [4], the “pronephric angle neck segment” value came to 1.08 ± 0.039.
Take `CC[C@H]1OC(=O)[C@H](C)[C@@H](O[C@H]2C[C@@](C)(OC)[C@@H](O)[C@H](C)O2)[C@H](C)[C@@H](O[C@@H]2O[C@H](C)C[C@H](N(C)C)[C@H]2O)[C@](C)(O)C[C@@H](C)/C(=N\OCOCCOC)[C@H](C)[C@@H](O)[C@]1(C)O` [Roxithromycin]: the glomerular separation in assay [1] amounted to 0.811 ± 0.45. Also, in assay [2], the glomerular width was 1 ± 0.014. Besides, the “fraction of imaged embryos annotated” value in assay [3] worked out at 0.75. Also, the “pronephric angle neck segment” value in assay [4] was found to be 1.02 ± 0.03.
Take `O=C1c2c(O)ccc(O)c2C(=O)c2c(NCCNCCO)ccc(NCCNCCO)c21` [Mitoxantrone dihydrochloride]: in assay [1], the glomerular separation stood at 1.13 ± 0.46. In assay [2], this compound yielded a glomerular width of 1.03 ± 0.063. Besides, the “fraction of imaged embryos annotated” value in assay [3] is 0.667. Further, the “pronephric angle neck segment” value in assay [4] stood at 1.07 ± 0.1.
For `CC(=O)O[C@H]1C(=O)[C@@]2(C)[C@H]([C@H](OC(=O)c3ccccc3)[C@]3(O)C[C@H](OC(=O)[C@H](O)[C@@H](NC(=O)c4ccccc4)c4ccccc4)C(C)=C1C3(C)C)[C@]1(OC(C)=O)CO[C@@H]1C[C@@H]2O` [Paclitaxel], in assay [1], the glomerular separation turned out to be 1.59 ± 0.55. In addition, the glomerular width in assay [2] was 1.06 ± 0.015. Moreover, the “fraction of imaged embryos annotated” value in assay [3] is 1. For the same compound, in assay [4], the “pronephric angle neck segment” value was found to be 0.964 ± 0.021.
In assay [1], `NNc1nncc2ccccc12` [Hydralazine hydrochloride] came in with a glomerular separation of 1.14 ± 0.53. In assay [2], this compound had a glomerular width of 1.04 ± 0.041. Also, the “fraction of imaged embryos annotated” value in assay [3] was found to be 0.818. Further, in assay [4], the “pronephric angle neck segment” value stood at 1.02 ± 0.039.
In assay [1], `O=C1NCCN1c1ncc([N+](=O)[O-])s1` [Niridazole] yielded a glomerular separation of 1.24 ± 0.57. This compound returned a glomerular width in assay [2] of 0.867 ± 0.021. Besides, the “fraction of imaged embryos annotated” value in assay [3] was found to be 0.833. Besides, the “pronephric angle neck segment” value in assay [4] is 1.14 ± 0.077.
In the case of `CO[C@@H]1[C@@H](OC(N)=O)[C@@H](O)[C@H](Oc2ccc3c(O)c(NC(=O)c4ccc(O)c(CC=C(C)C)c4)c(=O)oc3c2C)OC1(C)C` [Novobiocin sodium salt], in assay [1], the glomerular separation stood at 0.71 ± 0.24. The glomerular width in assay [2] was 1.06 ± 0.038. Further, the “fraction of imaged embryos annotated” value in assay [3] was 0.75. For the same compound, in assay [4], the “pronephric angle neck segment” value amounted to 0.9784 ± 0.0046.
The matching figures for `CCOC(=O)O[C@]1(C(=O)COC(=O)CC)CC[C@H]2[C@@H]3CCC4=CC(=O)C=C[C@]4(C)[C@H]3[C@@H](O)C[C@@]21C` [Prednicarbate]: 1.89 ± 0.71, 1.11 ± 0.066, 0.417 and 1.03 ± 0.058.
The matching figures for `CO[C@H]1C[C@H](O[C@H]2[C@H](C)[C@@H](O[C@@H]3O[C@H](C)C[C@H](N(C)C)[C@H]3OC(C)=O)[C@@H](C)C[C@@]3(CO3)C(=O)[C@H](C)[C@@H](OC(C)=O)[C@@H](C)[C@@H](C)OC(=O)[C@@H]2C)O[C@@H](C)[C@@H]1OC(C)=O` [Troleandomycin]: 1.39 ± 0.74, 1.12 ± 0.066, 0.917 and 0.969 ± 0.019.
Take `CCC1(C)CC(=O)NC1=O` (stereo not drawn) [Ethosuximide]: in assay [1], the glomerular separation is 0.979 ± 0.37. In assay [2], the glomerular width was 1.07 ± 0.029. Moreover, the “fraction of imaged embryos annotated” value in assay [3] worked out at 0.833. In assay [4], the “pronephric angle neck segment” value is 0.972 ± 0.013.
The corresponding values for `CN(C)CCc1c[nH]c2ccc(C[C@H]3COC(=O)N3)cc12` [Zolmitriptan] are 0.75 ± 0.13, 0.941 ± 0.034, 0.833 and 1.03 ± 0.019.
